Assay results: PubChem BioAssay (NCATS)
Results filed as inconclusive are left out. Activity calls are given as the source filed them. The call rests on the fitted dose curve; in most records, active means well fitted inhibition curve with a large enough effect; inconclusive means small, poorly fitted or top-dose-only effect; inactive means flat fitted curve, though single readings scatter.

Experiment: qHTS of Trypanosoma Brucei Inhibitors: LOPAC Validation (AID 624147)
Settings: purified enzyme assay, luminescence, 45 min; series mostly up to 57.5 µM
From the text: Members of the Trypanosomatidae family of parasitic protozoans cause a spectrum of diseases throughout the tropical and subtropical world. Sleeping sickness, caused by two subspecies of Trypanosoma brucei, is endemic to areas of sub-Saharan Africa, while Chagas' disease, a manifestation of Trypanosoma cruzi infection, is prevalent throughout Central and South America. In addition, many species of Leishmania are responsible for a range of cutaneous and visceral diseases, causing ulcers, destructive lesions and kalaazar, a lethal infection of the viscera. These diseases cause severe public health and economic burdens on populations that are often already caught in a tragic cycle of poverty, poor nutrition and disease. Collectively, parasites of the trypanosomatid family infect 30 million people worldwide (~500 million live in endemic areas), and account for ~130K deaths annually. Existing treatments have developed little in the past 50 years, and suffer from toxicity, poor efficacy and resistance; the goal of this project is to develop lead drugs that will be suitable for entry into pre-clinical trials.
Glycolysis in axenically cultured T. cruzi, representing the intracellular pathogenic stage, is also essential for these parasites. {Engel, 1987} This project aims to discover and optimize selective inhibitors of the glycolytic enzyme pyruvate kinase (PYK) from Trypanosoma brucei, the parasite that causes sleeping sickness. […] Trypanosomatid PYKs show significant differences from their human counterparts including only 47-50% sequence identity and different allosteric and activation properties.{Callens, 1992} To this end, a qHTS was done against the MLSMR to discover inhibitors.
NIH Molecular Libraries Probe Production Network [MLPCN]
NIH Chemical Genomics Center [NCGC]
PI Name: Malcolm Walkinshaw, University of Edinburgh
2 uL of TbPYK/substrate buffer (columns 1-3, 5-48) are dispensed into Greiner white solid bottom 1536-well assay plates; column 4 receives only TEA buffer as 0x TbPYK controls. Compounds are then transferred via Kalypsys pin tool equipped with 1536-pin array (10 nL slotted pins, V&P Scientific, San Diego, CA). Following addition of compound, 2 uL of ADP (130 uM final concentration, all columns) is added to initiate the reaction. The plates are then incubated at room temperature for 45 minutes. Kinase-Glo Plus reagent is added (3 uL) and plates incubated for 10 minutes, before being transferred to a ViewLux high-throughput CCD imager (PerkinElmer) wherein single end-point measurements of luminescence are acquired using a clear filter. All reagents are diluted in an assay buffer consisting of 50 mM TEA (pH 7.2), 100 mM KCl, 10 mM MgCl2, 0.05% BSA and 0.01% Tween-20.
All screening operations will be performed on a fully integrated robotic system (Kalypsys, San Diego, CA) containing one RX-130 and two RX-90 anthropomorphic robotic arms (Staeubli, Duncan, SC). Library plates will be screened starting from the lowest and proceeding to the highest concentration. Vehicle-only plates, with DMSO being pin-transferred to columns 5-48, will be inserted uniformly at the beginning and the end of each library in order to monitor and record any shifts in the background, which can be affected by reagent dispensers or loss in enzyme activity over time. Screening data will be corrected, normalized, and concentration-effect relationships will be derived by using publicly-available curve fitting algorithms developed in-house (http://ncgc.nih.gov/pub/openhts).

| Structure (SMILES) | outcome |
| --- | --- |
| OCc1cc(C(O)CNCCCCCCOCCCCc2ccccc2)ccc1O (stereo not given) | inactive |
| CN(C)CCOC(C)(c1ccccc1)c1ccccn1 (stereo not given) | inactive |
| O=C1N=C(O)CN1/N=C/c1ccc(-c2ccc([N+](=O)[O-])cc2)o1 | inactive |
| CC(C)(C(=O)O)c1ccc(C(O)CCCN2CCC(C(O)(c3ccccc3)c3ccccc3)CC2)cc1 (stereo not given) | inactive |
| N=c1c[n+](N2CCOCC2)[n-]o1 | inactive |
| C=Cc1c(C)c2cc3[nH]c(cc4nc(cc5nc(cc1[nH]2)C(C)=C5CCC(=O)O)C(CCC(=O)O)=C4C)c(C)c3C=C | inactive |
| CCN(CC)CCOC(=O)C1(C2CCCCC2)CCCCC1 | inactive |
| CC(C)(C)[C@]1(O)CCN2C[C@H]3c4ccccc4CCc4cccc(c43)[C@@H]2C1 | inactive |
| CCCn1cnc2c1c(=O)n(CCCCC(C)=O)c(=O)n2C | inactive |
| C[C@](N)(Cc1ccc(O)cc1)C(=O)O | inactive |
| CCN(CC)C(C)CN1c2ccccc2Sc2ccccc21 (stereo not given) | inactive |
| CSc1ccc2c(c1)C(N1CCN(C)CC1)Cc1ccccc1S2 (stereo not given) | inactive |
| NC1CCN(c2cccc(Cl)n2)CC1 | inactive |
| COCCOC(=O)C1=C(C)NC(C)=C(C(=O)OC/C=C/c2ccccc2)C1c1cccc([N+](=O)[O-])c1 (stereo not given) | inactive |
| CC(C)C(=O)c1c(C(C)C)nn2ccccc12 | inactive |
| CN(C)CCCN1c2ccccc2Sc2ccc(Cl)cc21 | inactive |
| C#CCN(C)Cc1ccccc1 | inactive |
| CN(C)CC[C@@H](c1ccc(Cl)cc1)c1ccccn1 | inactive |
| CC(=O)OCC(=O)[C@@]1(O)CC[C@H]2[C@@H]3CCC4=CC(=O)CC[C@]4(C)[C@H]3C(=O)C[C@@]21C | inactive |
| CC(CN1c2ccccc2Sc2ccccc21)N(C)C (stereo not given) | inactive |

| Structure (SMILES) | outcome |
| --- | --- |
| CC1=C(CC(=O)O)c2cc(F)ccc2/C1=C\c1ccc(S(C)=O)cc1 (stereo not given) | inactive |
| Nc1cc(=O)[nH]c(N)n1 | inactive |
| CN(C)CCC=C1c2ccccc2CCc2ccccc21 | inactive |
| COc1ccc(Cl)cc1C(=O)NCCc1ccc(S(=O)(=O)NC(=O)NC2CCCCC2)cc1 | inactive |
| CC1=C(/C=C/C(C)=C/C=C/C(C)=C/C(=O)O)C(C)(C)CCC1 | inactive |
| CC(C(O)c1ccc(O)cc1)N1CCC(Cc2ccccc2)CC1 (stereo not given) | inactive |
| CC[C@H]1CN2CCc3cc(OC)c(OC)cc3[C@@H]2C[C@@H]1C[C@H]1NCCc2cc(OC)c(OC)cc21 | inactive |
| OCCN1CCN(CCCN2c3ccccc3Sc3ccc(Cl)cc32)CC1 | inactive |
| CNCCCC1c2ccccc2C=Cc2ccccc21 | inactive |
| CC(CN(C)C)CN1c2ccccc2CCc2ccccc21 (stereo not given) | inactive |
| CC1=C(CC(=O)O)c2cc(F)ccc2/C1=C\c1ccc(S(C)(=O)=O)cc1 | inactive |
| CCCCCCCCCCCCCCCC(=O)NCCO | inactive |
| CSc1ccc2c(c1)N(CCC1CCCCN1C)c1ccccc1S2 (stereo not given) | inactive |
| CN1CCN(C2Cc3ccccc3Sc3ccc(Cl)cc32)CC1 (stereo not given) | inactive |
| CC(C)(C)c1onc(OCP(=O)(O)O)c1CC(N)C(=O)O (stereo not given) | inactive |
| CNCC(O)c1ccc(O)c(O)c1 (stereo not given) | inactive |
| C[C@]12C[C@H](O)[C@H]3[C@@H](CCC4=CC(=O)CC[C@@]43C)[C@@H]1CC[C@@H]2C(=O)CO | inactive |
| CNCCC(Oc1ccc(C(F)(F)F)cc1)c1ccccc1 (stereo not given) | inactive |
| Cc1cc(N)c2ccccc2[n+]1CCCCCCCCCC[n+]1c(C)cc(N)c2ccccc21 | inactive |
| NC(N)=NCCC[C@H](N)C(=O)O | inactive |
